# mHTT CaM bind – disrupts binding of mutant huntingtin to calmodulin; P42858; AlphaScreen His-mHTT/GST-CaM binding, luminescence; inhibition, % at 15 µM; actives 3.6% (n = 190,000); AID 1671202;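 also: 0% = both proteins with DMSO and 100% = one protein alone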
# Pf apPOL inh – Pf-apPOL DNA polymerase inhibition; Recombinant Pf-apPOL, molecular beacon fluorescence, 1.5 h; inhibition, % at 10 µM; actives 0.25% (n = 210,000); AID 1794808
# * marks the source's active call; other numbers are inactive results; i = inactive; / = no result shown; + = active, no number; ! = not confirmed by another sample. Only some compounds are listed: those with a hit (about 3.6% of all), similar ones and a draw of the others. Rule as the data show it: active = inhibition above about 50%; inactive = the rest.
SMILES,mHTT CaM bind,Pf apPOL inh
Cc1cc(NC(=O)N2CCn3cccc3C2C(C)C)ccc1Br (stereo not drawn),99*,1
CCOc1cc(/C=C2\C(=O)NN(c3ccc(C)c(Cl)c3)C2=O)cc(Cl)c1OCC,41,-11
Fc1ccc(C2=CSC(N=Cc3ccco3)=NN2)cc1,68*,2
Cc1cc(=O)[nH]c(-n2nc(C)cc2NC(=O)c2snnc2C)n1,-13,-3
O=C(O)COc1ccc2c(c1)OC(=Cc1cccc(F)c1)C2=O,18,-11
O=C(c1ccc(Cl)cc1)N(c1ccc(Cl)cc1)C1C=CS(=O)(=O)C1 (stereo not drawn),1,0
COC(CNC(=O)c1ccc(N2CCN(c3ccccn3)CC2)c([N+](=O)[O-])c1)OC,9,2
COc1ccc(CN2CCc3nc(Nc4ccccc4OC)ncc3C2)c(OC)c1,44,-1
N#CC1=C(N)n2c(s/c(=C\c3ccc(O)cc3)c2=O)=C(C(N)=O)C1c1ccc(O)cc1 (stereo not drawn),53*,-4
COc1cc(C(=O)O)c(C2Oc3ccccc3C3CC(c4ccccc4)=NN32)cc1OC (stereo not drawn),50*,-5
O=c1[nH]c(=O)n(C2OC(CO)C(O)C2O)cc1O (stereo not drawn),-5,/
CC(=O)NC1=NC(=O)/C(=C\c2ccccc2F)S1,6,2
COc1ccc(CCNC(=O)C2CCN(c3nccc(C)n3)CC2)cc1OC,-3,7
COc1cccc(CNC(=O)N2CCC3(CC2)Nc2cc(F)ccc2-n2cccc23)c1,44,3
COc1ccccc1C=C1N=C(C(C)(C)C)OC1=O,-6,-8
COc1ccc(NC(=O)CSc2ccncc2)c([N+](=O)[O-])c1,-1,0
COc1ccc(NC(=O)c2csc(-c3ccc(C)n3C)n2)cc1,62*,-3
COc1ccc(OC)c(C2N(c3ccc(Cl)cc3)C(=O)C3CCCN32)c1 (stereo not drawn),73*,-1
Cc1cc(C)cc(NC(=O)Cn2nc3c(cc2=O)CC(C)CC3)c1 (stereo not drawn),1,-2
CCc1c(C2CCN(C(=O)c3ccoc3)CC2)noc1N,-1,-6
CC(C)c1ccc(NCCC(=O)c2ccc([N+](=O)[O-])cc2)cc1,56*,-1
Cc1cccc(-n2nc3c(c2NC(=O)c2ccc(Br)o2)CS(=O)C3)c1C (stereo not drawn),4,0
CS(=O)(=O)N1CCc2ccc(C(=O)N3CCN(C4CCCC4)CC3)cc21,4,2
OCCCn1c(-c2ccc(F)cc2)csc1=Nc1ccc(F)cc1,59*,-3
Cc1cc(C(=O)N2CC3CC2CC3NC(=O)c2cccs2)nn1C (stereo not drawn),3,2
SMILES,mHTT CaM bind,Pf apPOL inh
Cc1ccnc(NC(c2cccc(C)n2)c2ccc3cccnc3c2O)c1 (stereo not drawn),87*,3
O=C(C1CCCCC1)N1CCC(CCOc2ccccc2)CC1,-16,-4
COc1ccc(CNC(=O)c2ccccc2I)cc1OC,2,-4
COc1ccccc1C(NC(=O)Cc1ccccc1)c1ccc2cccnc2c1O (stereo not drawn),35,-4
COc1cccc(-c2ncnn2-c2cccc(Cl)c2C)c1,2,1
O=C(NCc1cccnc1)c1cc(-c2cccnc2)nc2ccccc12,-17,-9
CCOc1ccccc1C1CC(c2ccc(Cl)c(Cl)c2)Nc2nc(N)nn21 (stereo not drawn),100*,-3
CCC(C)NC(=O)C1CC(c2ccccc2)CN(C(=O)c2cccc(F)c2)C1 (stereo not drawn),21,0
O=C(Nc1ccc(N2CCN(C(=O)C3CC3)CC2)nc1)c1ccccc1C(F)(F)F,-4,0
Cc1ccc(N=Cc2cc(Cl)cc([N+](=O)[O-])c2O)c(O)c1,56*,-4
O=C(Cn1cc(S(=O)(=O)Cc2cccc(Cl)c2)c2ccccc21)N1CCOCC1,-17,-5
COc1ccc(C2CC(c3cc(Cl)ccc3O)=NC3(CCN(C(C)=O)CC3)N2)cc1 (stereo not drawn),100*,-4
Cn1nc(C(C)(C)C)cc1C(=O)ON=C(N)c1ccccc1,/,18
O=[N+]([O-])c1ccc(C2Nc3c(cccc3[N+](=O)[O-])C3C=CCC32)cc1 (stereo not drawn),11,1
COc1cccc(CN2CCCCC2c2nc(C(C)C)no2)c1 (stereo not drawn),-42,-7
COc1cccc(-n2nc(C(=O)Nc3ccc(F)cc3)c3ccccc3c2=O)c1,-11,3
CC(C)c1ccc(N2C(=O)CC(N3CCN(Cc4ccc5c(c4)OCO5)CC3)C2=O)cc1 (stereo not drawn),9,-6
Cc1nnc(NS(=O)(=O)Cc2ccccc2)s1,1,56*
CC(C)CC(=O)N1CCc2c(c(C(=O)NCc3ccc(F)cc3)nn2C)C1,59*,-1
Cc1cc(C)n(-c2nc(C)nc(N)n2)n1,1,7
Cn1nc(-c2ccc(N3CCCCC3)c(NS(=O)(=O)c3ccccc3)c2)c2ccccc2c1=O,1,-2
O=C1C(=O)N(Cc2ccc(F)cc2)c2ccc(Br)cc21,70*,-1
Cc1sc2ccn(Cc3ccc(F)cc3)c(=O)c2c1C(=O)N1CCCCCC1,64*,3
COC(=O)C(C)NC(=O)N1CCC2(CC1)Nc1ccccc1-n1cccc12 (stereo not drawn),55*,3
C(#Cc1ccccc1)CN1CCN(CC#Cc2ccccc2)CC1,16,-1
SMILES,mHTT CaM bind,Pf apPOL inh
OCn1nc(-c2ccc(Cl)cc2)n(Cc2ccccc2)c1=S,3,/
O=c1[nH]c(SCCO)nc2c1cnn2-c1ccc(F)cc1,/,-7
Cc1cccc(COC[C@H](Cc2ccccc2)N2CCN(C(=O)c3cccc(C)c3)CCC2=O)c1,81*!,-2
O=C1S/C(=C\c2ccc(F)cc2)C(=O)N1CNc1ccc(I)cc1,4,2
CCn1c(N2CCC(C(=O)NCCC3=CCCCC3)CC2)cc(=O)n(C)c1=O,51*,5
O=C(O)C1CSC(c2cc(Br)ccc2O)N1 (stereo not drawn),56*,8
O=C(Nc1nnc(-c2ccsc2)o1)C1(c2ccccc2)CCOCC1,100*,-149
O=C(c1ccc(F)cc1)N1CCCC1c1cccc(F)c1 (stereo not drawn),-9,-1
O=C(Nc1cccn2c(C3CCC3)nnc12)C1CCCO1 (stereo not drawn),-1,-2
O=C(CN(c1ccc(Cl)c(C(F)(F)F)c1)S(=O)(=O)c1ccccc1)Nc1cccnc1,35,7
N=c1c(C(=O)NC2CCCCC2)cc2c(=O)n3ccccc3nc2n1C1CCCCC1,-8,-2
Cc1cc(Br)ccc1OCC(=O)NCCN1CCOCC1,2,-2
CCCCc1ccc(-c2nc(C=Nc3ccc(OC)cc3)c(O)o2)cc1,-7,-18
O=c1c(-c2ccccc2)coc2c3c(ccc12)OCN(C1CCS(=O)(=O)C1)C3 (stereo not drawn),-1,-5
COc1ccc(-c2ccc(OC)c([C@H]3[C@@H]4C=CCC[C@@]4(C)C(=O)N3Cc3ccccc3)c2)cc1OC,76*,-2
COc1ccccc1C(=O)N1CCCC(c2ccnc(-c3cccc(F)c3)n2)C1 (stereo not drawn),51*,-4
COc1ccc(-c2csc(=Nc3ccccc3)n2CCCN(C)C)cc1,45,2
OC(CNCCc1ccccc1)c1ccccc1 (stereo not drawn),-2,-6

# Screens: PubChem, University of Kansas High Throughput Screening Laboratory
